# Assay results published in PubChem BioAssay AID1159580 (chemical genetic matrix, 2015).
# Where “and” joins values, the source holds several entries; their conditions need not be identical. Equal entries are not always repeated. Among all 5,500 compounds or so, about 2,000 (36%) were called active. About 18% were inconclusive and are not listed. The list shows a part of the results. A number with no mark means an inactive call. No stated cut-off is given here; in the data, active means normalized growth mostly below about 0.91 (no sharp cut-off); inconclusive means no clear call, values can overlap the other calls; inactive means mostly above about 0.92.
# Experiment: chemical genetic growth profiling, strain panel (AID 1159580);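 further: tested at 20 µM; growth read once vehicle control cultures reached saturation at 30 °C; 1 = growth at the plate median or of vehicle wells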
# Details: S. cerevisiae deletion strains, growth OD
structure (smiles),measurement,setting,value
CC(=O)OC[C@@]1(O)C[C@@]23CCC4c5ccoc5CC[C@]4(C)C2CC[C@@H]1C3 (some centres not stated),normalized growth,"locus YAL013W, strain DEP1, stronger effect = lower value",0.985
same,normalized growth,"locus YAL021C, strain ccr4, stronger effect = lower value",1.03
same,normalized growth,"locus YAL026C, strain drs2, stronger effect = lower value",0.901 (active)
same,normalized growth,"locus YAL030W, strain snc1, stronger effect = lower value",1.02
same,normalized growth,"locus YBL061C, strain skt5, stronger effect = lower value",0.988
same,normalized growth,"locus YBR009C, strain hhf1, stronger effect = lower value",0.97
same,normalized growth,"locus YBR021W, strain FUR4, stronger effect = lower value",0.964
same,normalized growth,"locus YBR023C, strain chs3, stronger effect = lower value",0.953
same,normalized growth,"locus YBR171W, strain sec66, stronger effect = lower value",0.986
same,normalized growth,"locus YBR229C, strain ROT2, stronger effect = lower value",0.998
same,normalized growth,"locus YBR231C, strain swc5, stronger effect = lower value",1.01
same,normalized growth,"locus YBR279W, strain paf1, stronger effect = lower value",1.02
same,normalized growth,"locus YCL011C, strain gbp2, stronger effect = lower value",0.998
same,normalized growth,"locus YCL016C, strain dcc1, stronger effect = lower value",0.975
same,normalized growth,"locus YCL029C, strain bik1, stronger effect = lower value",0.963
same,normalized growth,"locus YCL061C, strain MRC1, stronger effect = lower value",0.98
same,normalized growth,"locus YCL069W, strain vba3, stronger effect = lower value",1
same,normalized growth,"locus YCR088W, strain abp1, stronger effect = lower value",0.997
same,normalized growth,"locus YDL005C, strain med2, stronger effect = lower value",1.02
same,normalized growth,"locus YDL035C, strain GPR1, stronger effect = lower value",0.899
same,normalized growth,"locus YDL040C, strain nat1, stronger effect = lower value",1
same,normalized growth,"locus YDL074C, strain BRE1, stronger effect = lower value",0.88
same,normalized growth,"locus YDL101C, strain DUN1, stronger effect = lower value",0.986
same,normalized growth,"locus YDL134C, strain PPH21, stronger effect = lower value",0.973
same,normalized growth,"locus YDL185W, strain tfp1, stronger effect = lower value",0.968
same,normalized growth,"locus YDL192W, strain arf1, stronger effect = lower value",0.932
same,normalized growth,"locus YDR001C, strain nth1, stronger effect = lower value",1
same,normalized growth,"locus YDR069C, strain doa4, stronger effect = lower value",1.02
same,normalized growth,"locus YDR101C, strain arx1, stronger effect = lower value",0.965
same,normalized growth,"locus YDR137W, strain rgp1, stronger effect = lower value",0.805 (active)
same,normalized growth,"locus YDR150W, strain NUM1, stronger effect = lower value",0.948
same,normalized growth,"locus YDR159W, strain sac3, stronger effect = lower value",0.991
same,normalized growth,"locus YDR162C, strain NBP2, stronger effect = lower value",0.97
same,normalized growth,"locus YDR195W, strain ref2",0.993
same,normalized growth,"locus YDR297W, strain sur2, stronger effect = lower value",1.01
same,normalized growth,"locus YDR318W, strain mcm21, stronger effect = lower value",0.911 (active)
same,normalized growth,"locus YDR334W, strain swr1, stronger effect = lower value",1.01
same,normalized growth,"locus YDR335W, strain msn5, stronger effect = lower value",1
same,normalized growth,"locus YDR388W, stronger effect = lower value",0.977
same,normalized growth,"locus YDR392W, strain spt3, stronger effect = lower value",0.576 (active)
same,normalized growth,"locus YDR502C, strain sam2, stronger effect = lower value",0.956
same,normalized growth,"locus YEL003W, strain gim4, stronger effect = lower value",1
same,normalized growth,"locus YEL037C, strain rad23, stronger effect = lower value",0.992
same,normalized growth,"locus YEL061C, strain CIN8 (second series), stronger effect = lower value",1
same,normalized growth,"locus YEL061C, strain CIN8, stronger effect = lower value",0.986
same,normalized growth,"locus YER015W, strain faa2, stronger effect = lower value",1.01
same,normalized growth,"locus YER016W, strain bim1, stronger effect = lower value",0.996
same,normalized growth,"locus YER110C, stronger effect = lower value",0.95
same,normalized growth,"locus YER111C, strain swi4, stronger effect = lower value",0.995
same,normalized growth,"locus YER155C, strain BEM2 (second series), stronger effect = lower value",0.987
same,normalized growth,"locus YER155C, strain BEM2, stronger effect = lower value",0.972
same,normalized growth,"locus YER167W, strain BCK2, stronger effect = lower value",0.929
same,normalized growth,"locus YFR010W, strain ubp6, stronger effect = lower value",0.985
same,normalized growth,"locus YGL078C, strain dbp3, stronger effect = lower value",0.966
same,normalized growth,"locus YGL086W, strain mad1, stronger effect = lower value",0.931
same,normalized growth,"locus YGL167C, strain pmr1, stronger effect = lower value",1
same,normalized growth,"locus YGL173C, strain kem1, stronger effect = lower value",1.03
same,normalized growth,"locus YGL227W, strain vid30, stronger effect = lower value",1.01
same,normalized growth,"locus YGL240W, strain doc1, stronger effect = lower value",1
same,normalized growth,"locus YGL248W, strain PDE1, stronger effect = lower value",0.98
same,normalized growth,"locus YGL253W, strain hxk2, stronger effect = lower value",0.91 (active)
same,normalized growth,"locus YGR078C, strain PAC10, stronger effect = lower value",0.934
same,normalized growth,"locus YGR135W, strain pre9, stronger effect = lower value",0.95
same,normalized growth,"locus YGR229C, strain SMI1, stronger effect = lower value",0.804 (active)
same,normalized growth,"locus YGR252W, strain gcn5, stronger effect = lower value",0.912
same,normalized growth,"locus YHR013C, strain ard1, stronger effect = lower value",1.19 [resistant] (active)
same,normalized growth,"locus YHR027C, strain rpn1, stronger effect = lower value",1.01
same,normalized growth,"locus YHR030C, strain SLT2, stronger effect = lower value",0.943 and 0.867
same,normalized growth,"locus YHR079C, strain IRE1 (second series), stronger effect = lower value",0.924 (active)
same,normalized growth,"locus YHR079C, strain IRE1, stronger effect = lower value",0.918
same,normalized growth,"locus YHR094C, strain hxt1, stronger effect = lower value",0.96
same,normalized growth,"locus YHR129C, strain ARP1, stronger effect = lower value",0.985
same,normalized growth,"locus YHR142W, strain chs7, stronger effect = lower value",0.846 (active)
same,normalized growth,"locus YHR200W, strain rpn10, stronger effect = lower value",0.96
same,normalized growth,"locus YIL066C, strain RNR3, stronger effect = lower value",0.981
same,normalized growth,"locus YIL073C, strain SPO22, stronger effect = lower value",0.991
same,normalized growth,"locus YIL125W, strain kgd1, stronger effect = lower value",0.965
same,normalized growth,"locus YIR030C, strain dcg1, stronger effect = lower value",0.974
same,normalized growth,"locus YJL092W, strain hpr5, stronger effect = lower value",1
same,normalized growth,"locus YJL095W, strain BCK1 (second series), stronger effect = lower value",1.01
same,normalized growth,"locus YJL095W, strain BCK1, stronger effect = lower value",0.909 and 0.89
same,normalized growth,"locus YJL115W, strain asf1, stronger effect = lower value",1.01
same,normalized growth,"locus YJL129C, strain trk1, stronger effect = lower value",0.984
same,normalized growth,"locus YJL134W, strain LCB3, stronger effect = lower value",0.973
same,normalized growth,"locus YJL154C, strain vps35, stronger effect = lower value",1
same,normalized growth,"locus YJL164C, strain tpk1, stronger effect = lower value",0.973
same,normalized growth,"locus YJL166W, strain qcr8, stronger effect = lower value",0.996
same,normalized growth,"locus YJL168C, strain set2, stronger effect = lower value",0.983
same,normalized growth,"locus YJL187C, strain SWE1 (second series), stronger effect = lower value",0.961
same,normalized growth,"locus YJL187C, strain SWE1, stronger effect = lower value",1.01
same,normalized growth,"locus YJR043C, strain POL32, stronger effect = lower value",0.954
same,normalized growth,"locus YJR066W, strain TOR1, stronger effect = lower value",0.825 (active)
